Measurements taken from the supplement of paper PMC6607015.
Counter-ions that a name gives are not always drawn.

How the values were obtained:
Conditions in all cases: compound concentration in added solution (µM; 5 µl added to 20 µl cells): 10; 18 h
A431 [1] = assay: LBPA endosome anti-LBPA integrated intensity (sum per cell), Z-score; higher = more LBPA staining
Method in brief: (§1)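 Per-cell integrated LBPA or filipin intensity, whole-cell or within LBPA endosomes, is expressed as Z-scores normalised in AcuityXpress. HeLa MZ or A431 cells, 3,500 per well in 20 µl, sat on 5 µl of 10 µM compound solution in duplicate 384-well imaging plates for 18 h. They were then fixed in 4% PFA, stained, imaged in four 20× fields per well and segmented using MetaXpress.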

HeLa MZ [2] = assay: as above
Method in brief: as §1

A431 [3] = assay: whole-cell filipin (free cholesterol) integrated intensity, Z-score; higher = more cholesterol staining
Method in brief: as §1

HeLa MZ [4] = assay: as above
Method in brief: as §1

A431 [5] = assay: filipin (cholesterol) integrated intensity within LBPA endosomes, Z-score; higher = more cholesterol in LBPA endosomes
Method in brief: as §1

HeLa MZ [6] = assay: as above
Method in brief: as §1

Row | Compound | LBPA endosome anti-LBPA integrated intensity (z-score) (A431 [1]) | LBPA endosome anti-LBPA integrated intensity (z-score) (HeLa MZ [2]) | whole-cell filipin (z-score) (A431 [3]) | whole-cell filipin (z-score) (HeLa MZ [4]) | filipin (z-score) (A431 [5]) | filipin (z-score) (HeLa MZ [6])
1 | CC(=O)NCCCS(=O)(=O)O [Acamprosate calcium] | -0.335 | 0.472 | -0.555 | -0.465 | -0.407 | -0.547
2 | CC(=O)Nc1nnc(S(N)(=O)=O)s1 [Acetazolamide] | -0.546 | -1.16 | -0.799 | -0.564 | -0.395 | -0.429
3 | CCCOc1ccccc1-c1nc2[nH]nnc2c(=O)[nH]1 [Zaprinast] | -0.577 | -0.755 | -0.471 | 0.00218 | -0.519 | -0.401
4 | NS(=O)(=O)c1cc2c(cc1Cl)NCNS2(=O)=O [Hydrochlorothiazide] | -0.538 | -1.08 | -0.757 | -0.0813 | -0.476 | -0.419
5 | O=C(CCNNC(=O)c1ccncc1)NCc1ccccc1 [Nialamide] | -0.371 | 0.29 | -0.078 | -0.132 | -0.403 | -0.566
6 | Cc1cccc(C)c1OCC(C)N (centres undefined) [Mexiletine hydrochloride] | -0.572 | -0.935 | -0.883 | -0.901 | -0.495 | -0.576
7 | CC(C)(C)NCC(O)COc1cccc2c1CCC(=O)N2 (centres undefined) [Carteolol hydrochloride] | -0.364 | 0.373 | -0.558 | -0.304 | -0.479 | -0.264
8 | OCC(O)CN1CCN(c2ccccc2)CC1 (racemic) [Dropropizine (R,S)] | -0.485 | -0.821 | -0.651 | -0.914 | -0.515 | -0.59
9 | CC1(C)[C@H](C(=O)O)N2C(=O)C[C@H]2S1(=O)=O [Sulbactam] | -0.453 | -1.27 | -0.128 | -0.121 | -0.375 | -0.509
10 | CCOC(=O)[C@H](CCc1ccccc1)N[C@H]1CCc2ccccc2N(CC(=O)O)C1=O [Benazepril HCl] | -0.544 | -0.517 | -0.676 | -0.703 | -0.597 | -0.712
11 | CC(=O)N(O)CCCCCNC(=O)CCC(=O)N(O)CCCCCNC(=O)CCC(=O)N(O)CCCCCN [Deferoxamine mesylate] | -0.408 | -0.755 | 0.541 | -0.469 | -0.422 | -0.499
12 | NS(=O)(=O)c1cc2c(cc1Cl)N=CNS2(=O)=O [Chlorothiazide] | -0.508 | -0.375 | -0.521 | -0.988 | -0.472 | -0.537
13 | C[N+]1(CCCCC[N+]2(C)CCCC2)CCCC1 [Pentolinium bitartrate] | -0.453 | -0.278 | -0.653 | -0.161 | -0.437 | -0.405
14 | N=C(N)NC(=O)c1nc(Cl)c(N)nc1N [Amiloride hydrochloride dihydrate] | -0.438 | -0.561 | -0.785 | -0.475 | -0.486 | -0.551
15 | CC(C)(O)c1ccccc1CC[C@@H](SCC1(CC(=O)O)CC1)c1cccc(/C=C/c2ccc3ccc(Cl)cc3n2)c1 [Montelukast] | -0.42 | 0.903 | -0.0363 | 0.0687 | -0.415 | -0.392
16 | CC(=O)S[C@@H]1CC2=CC(=O)CC[C@]2(C)[C@H]2CC[C@@]3(C)[C@@H](CC[C@@]34CCC(=O)O4)[C@H]12 [Spironolactone] | -0.583 | -0.535 | -0.744 | -0.849 | -0.526 | -0.689
17 | CN1C(=O)CC(c2ccccc2)C1=O (centres undefined) [Phensuximide] | -0.488 | -0.914 | -0.489 | -0.774 | -0.376 | -0.653
18 | COc1cc(C)c(/C=C/C(C)=C/C=C/C(C)=C/C(=O)O)c(C)c1C [Acitretin] | -0.624 | -0.537 | 0.514 | 0.218 | -0.413 | -0.258
19 | CO[C@@]1(NC(=O)CSCC#N)C(=O)N2C(C(=O)O)=C(CSc3nnnn3C)CS[C@@H]21 [Cefmetazole sodium salt] | -0.329 | 0.139 | -0.215 | -0.0972 | -0.434 | -0.479
